An excerpt weighted towards active compounds, which were near 3.2% of everything screened.
VACV mCherry inh: qHTS for Stage-Specific Inhibitors of Vaccinia Orthopoxvirus: mCherry Reporter Primary qHTS; Vaccinia virus mCherry reporter infection, fluorescence; Potency, µM (doses to about 36.5 µM), inactives show top-dose activity change, negative = inhibition, hits mostly inhibitors; 310,000 compounds, 0.63% hits; AID 720579, 2013; calls by dose curve; tested in A549 cells; note: nearly all actives have a fitted effect of over 35% in size
FMDV antiviral: High Throughput Screening for Foot and Mouth Disease Virus Antivirals; Potency, µM (top dose mostly 57.9 µM), inactives show top-dose activity change, negative = inhibition, hits mostly inhibitors; 410,000 compounds, 1.2% hits; FMDV antiviral cell-based qHTS; AID 1159524, 2015; calls by dose curve; tested in HEK293T cells; note: read-out not given here; nearly all actives have a fitted effect of over 45% in size
Lassa entry inh: qHTS for Inhibitors of binding or entry into cells for Lassa Virus | Lassa virus pseudotype entry inhibition, cell reporter | 300,000 compounds, 1.2% hits | Potency, µM (highest dose often 37.9 µM), for the others: at the top dose activity change, negative = inhibition, actives largely listed as inhibitors; calls by dose curve; tested in HEK293 cells; note: nearly all actives have a fitted effect of over 50% in size
Vaccinia Venus: qHTS for Stage-Specific Inhibitors of Vaccinia Orthopoxvirus: Venus Reporter Primary qHTS; 330,000 compounds, 0.46% hits; Vaccinia virus Venus reporter expression, fluorescence; Potency, µM (top dose mostly 36.5 µM), without a hit: at the top dose activity change, negative = inhibition, most hits filed as inhibitors; calls by dose curve; tested in A549 cells; note: nearly all actives have a fitted effect of over 30% in size
MARV entry inh: qHTS for inhibitors of binding or entry into cells for Marburg Virus. 300,000 compounds, 1.8% hits. AID 540276, 2011. Potency, µM (doses to about 37.8 µM), inactives show at the top dose activity change, negative = inhibition, most hits filed as inhibitors. Marburg virus pseudotyped entry inhibition, cell reporter; calls by dose curve; tested in HEK293 cells
The depositor's hits bear a star; i = inactive; ? = inconclusive; nt = no result shown; [ ] = remark or other dose. % is set by controls: 0 for no effect and ±100 for the full control effect; potency is the fitted concentration of half-maximal effect.

SMILES	VACV mCherry inh	FMDV antiviral	Lassa entry inh	Vaccinia Venus	MARV entry inh
Cc1nc2nc(-c3ccccc3)cn2nc1C	-12%	nt	12µM*	-19%	?
O=C(N/N=C/c1ccccc1)c1n[nH]c2c1CCCC2	?	-28%	?	?	?
CCCCCCCCNc1ccc(/C=C/c2ccnc3ccccc23)cc1	-14%	nt	nt	-9%	nt
COc1cccc(C2C(C#N)=C(N)Oc3cc(C)n(Cc4ccco4)c(=O)c32)c1 (stereo not given)	-14%[1.46 µM]	12%	-13%	-9%	-16%
CCNc1nc2c(c(=O)n(C)c(=O)n2C)n1Cc1ccc(F)cc1	-8%	?	?	-17%	nt
COc1ccc(CCNC(=O)COc2coc(CN3c4ccccc4CC3C)cc2=O)cc1OC (stereo not given)	0%	22µM*	?	-15%	?
CC(Nc1cc(N2CCNCC2)ccc1[N+](=O)[O-])c1ccccc1 (stereo not given)	14µM*	-3%	-4%	?	?
COc1ccc(Cl)cc1NC(=O)NCCCl	nt	6%	8%	10µM*	5%
CCCC[C@@H]1C[C@H]1C(=O)Nc1ccc(OC)c(OC)c1	nt	nt	nt	nt	1%
COc1ccc(N=Nc2ccc(CO)cc2)cc1	-6%	0%	1µM*	-13%	?
CC(C)C(=O)NNC(=O)c1cc2sccc2s1	nt	7%	nt	nt	nt
CN1CCN(C(=O)CCCN2C(=O)/C(=C/c3ccccc3)SC2=S)CC1	?	-13%	?	-1%	?
O=[N+]([O-])c1ccc(N2CCN(S(=O)(=O)Cc3ccccc3)CC2)cc1N1CCOCC1	-14%	?	13µM*	-29%	?
CN(C)c1ccc(/C=N/NC(=S)NCc2ccccc2)cc1	-3%	21%	0.28µM*	-11%	-1%
CCN(CC)c1ccc(/C=C/c2ccncc2)cc1	6%	nt	nt	i	nt
CC1CCN(c2ccc(-c3cccs3)nn2)CC1	i	7.9µM*	nt	-20%	nt
O=C(c1ccc(Cl)cc1)C(CN1CCCCC1)c1ccccc1 (stereo not given)	?	14µM*	?	11µM*	?
Cc1ccsc1/C=N/n1c(-c2ccncc2)n[nH]c1=S	-8%	-6%	2%	-8%	?
CC(NC(=O)COc1ccccc1-c1ccccc1)c1ccccc1 (stereo not given)	i	?	18µM*	-6%	?
Nc1ccc(C(Cc2ccnc3ccccc23)Cc2ccnc3ccccc23)cc1	-14%	nt	nt	-11%	nt
O=C(CCS(=O)(=O)c1ccccc1)Nc1nnc(-c2ccco2)o1	11µM*	0%	2%[46.1 µM]	?	2%[46.1 µM]
CC1CCC(C(=O)C2C(=O)C3=C(CCCC3)C2=O)CC1 (stereo not given)	nt	nt	nt	nt	-15%
COc1ccc(NC(=O)CC2C(=O)N(c3cccc(OC)c3)C(=O)N2CCC2=CCCCC2)cc1 (stereo not given)	-11%	-21%	11µM*	-13%	?
COc1ccc(C(=O)C[n+]2cccc3cc(Cl)ccc32)cc1	-9%	nt	nt	79%	nt
COc1ccc(-c2nc3ccccn3c2NCc2ccc3c(c2)OCO3)cc1	-13%	14%	15%	-2%	-8%
SMILES	VACV mCherry inh	FMDV antiviral	Lassa entry inh	Vaccinia Venus	MARV entry inh
O=C(NC(=O)c1cc([N+](=O)[O-])ccc1Cl)C1=C(N2CCCC2)COC1=O	?	20µM*	nt	-23%	nt
COc1cc(C(=O)NCCOc2cc(C)ccc2C(C)C)cc(OC)c1OC	-10%	?	2.8µM*	-29%	3.2µM*
COc1cccc(-c2ccc(O)c(CNCc3cccc4ccccc34)c2)n1	i	-5%	nt	-12%	nt
Cc1ccc(C(C)C)c(OCC(=O)Nc2nc3c(s2)CCCC3)c1	-13%	-3%	3.2µM*	8%	?
C=CCc1cc(Cl)ccc1OCCOCCNC(C)CC (stereo not given)	-6%	-26%	?	4%	11µM*
COc1ccc(N=C2NC(=O)C(CC(=O)NCCc3ccc(OC)c(OC)c3)S2)cc1 (stereo not given)	-1%	-5%	?	-14%	15%[46.1 µM]
COc1ccc(CCn2c(-c3ccco3)nc3ccccc3c2=O)cc1OC	-13%	32µM*	?	-10%	?
O=C(C[C@@H]1C=C[C@H](NC(=O)Cc2ccccn2)[C@@H](CO)O1)NCCc1ccccc1	-4%	-14%	nt	4%	nt
O=C(Nc1ccc(-c2cn3ccccc3n2)cc1)c1cccs1	-14%	-17%	?	-6%	15µM*
COc1ccc(S(=O)(=O)N2c3ccccc3OCC2C)cc1 (stereo not given)	?	-18%	?	-22%	-19%[46.1 µM]
O=C(Nc1ccc2nc(SCC(=O)N3CCOCC3)sc2c1)c1ccc(Br)cc1	-12%	?	1%[46.1 µM]	-13%	?
C[C@H](NC(=O)[C@@H]1Cc2ccccc2CN1)C(=O)NC1CCCC1	nt	-14%	nt	nt	nt
CCCN(CC(=O)Nc1ccccc1OC)C(=O)c1ccc(S(=O)(=O)Nc2ccccc2)cc1	-2%	7%	-30%	-18%	?
CCCCC(c1nnnn1CS(=O)(=O)c1ccc(C)cc1)N1CCN(c2ccccc2)CC1 (stereo not given)	-22%	-14%	?	-19%	14µM*
CC(=O)c1ccc(Sc2nnnn2-c2ccccc2)c([N+](=O)[O-])c1	-5%	32µM*	-11%	-3%	?
COc1ccc(-n2cc(CNC(C)c3ccncn3)c(-c3cccc(F)c3)n2)cc1 (stereo not given)	-23%	-8%	-4%	-7%	?
O=C1CCc2ccc(OCCCCN3CCN(c4cccc(Cl)c4Cl)CC3)cc2N1	?	20µM*	nt	-28%	nt
Cc1ccc2sc(N(CCCN(C)C)C(=O)c3ccc(S(=O)(=O)N(C)C4CCCCC4)cc3)nc2c1C	?	-4%	13µM*	?	?
CCOC(=O)c1ccc(N2C(=O)c3n[nH]c(-c4ccco4)c3C2c2cccc([N+](=O)[O-])c2)cc1 (stereo not given)	?	35µM*	?	?	5µM*
O=C1NC(=O)C(Cc2ccccc2)(C2CCN(Cc3cccn3-c3cccnc3)CC2)N1 (stereo not given)	-2%	6%	nt	-10%	nt
O=C1CC(c2ccc(F)cc2)Cc2nc(N3CCN(c4ccccc4)CC3)ncc21 (stereo not given)	nt	?	-1%	-15%	15%
CC(C)CNC(=S)N1CCC(C(=O)c2ccc3c(c2)OCCO3)CC1	nt	-13%	nt	nt	nt
COc1cccc(-c2cccc3c2NC(=O)C3(C)Cc2cccc(F)c2)c1 (stereo not given)	7%	35µM*	nt	4%	nt
Cc1ccc(-c2nn(C)c(=O)c3ccccc23)cc1CNC(=O)c1ccccc1	-9%	-19%	11µM*	-14%	?
